This is an account of results in PubChem BioAssay (Tox21).

Where “and” joins values, the source holds several entries; their conditions need not be identical. Identical values can stand only once. Results filed as inconclusive are left out. Some compounds were tested as several samples or in several runs, with calls that do not always agree. Calls of active or inactive are those of the source. Unless noted, calls come from the whole dose curve; as a rule, active = well fitted curve in the direction sought with a large enough effect in the repeat runs; inconclusive = weak or mixed curves; inactive = no such curve, though single readings can be large; an effect the other way counts as inactive or inconclusive.

Assay [1] in a line: A CellTox Green Cytotoxicity Assay to monitor cytotoxicity in HEK293 cells - 32 hour (AID 1224881). Note: nearly all actives have a fitted effect of over 40% in size. Note: potency is the fitted concentration of half-maximal effect. The gist of the method:
(§1)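 Homogeneous no-lysis format: HEK293 cell suspension mixed with CellTox Green reagent, seeded, incubated 5 h at 37 C/5% CO2, then dosed by pintool with compound in DMSO.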

A short description of assay [2]: A CellTox Green Cytotoxicity Assay to monitor cytotoxicity in HepG2 cells - 0 hour (AID 1224882). Note: nearly all actives have a fitted effect of over 35% in size. A digest of the protocol:
(§2)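 Fluorescent DNA-binding dye, 600 HepG2 cells/well, 5 h preincubation then compound in DMSO; same plates read at 0–40 h, 37 C.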

A short description of assay [3]: A CellTox Green Cytotoxicity Assay to monitor cytotoxicity in HepG2 cells - 32 hour (AID 1224883). Note: nearly all actives have a fitted effect of over 50% in size. The gist of the method:
as §2

Assay [4] is described as follows: A CellTox Green Cytotoxicity Assay to monitor cytotoxicity in HEK293 cells - 8 hour (AID 1224884). Note: nearly all actives have a fitted effect of over 35% in size. The gist of the method:
as §1

The nature of assay [5]: qHTS RealTime-Glo MT Cell Viability Assay in HepG2 cells - 16 hour (AID 1224885). Note: nearly all actives have a fitted effect of over 50% in size. A digest of the protocol:
(§3)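 Cells + NanoLuc/prosubstrate dispensed (600 cells/well) → 5 h at 37 C/5% CO2 → compounds in DMSO transferred → 40 h incubation at 37 C, luminescence read at 0, 8, 16, 24, 32, 40 h.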
(In general: In qHTS, concentration-response curves come from the screen itself.)

Assay [6] is described as follows: qHTS RealTime-Glo MT Cell Viability Assay in HEK293 cells - 24 hour (AID 1224886). Note: nearly all actives have a fitted effect of over 50% in size. Note: potency is the fitted concentration of half-maximal effect. The gist of the method:
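Tox21 10K qHTS, HEK293, 600 cells/well, RealTime-Glo reagent co-dispensed with cells; 5 h preincubation, compound by pintool, 37 C, luminescence at 0–40 h.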

The nature of assay [7]: qHTS RealTime-Glo MT Cell Viability Assay in HEK293 cells - 8 hour (AID 1224887). Note: nearly all actives have a fitted effect of over 50% in size. Note: potency is the fitted concentration of half-maximal effect. A digest of the protocol: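 Measured as luminescence from the same continuously cultured HEK293 wells at successive time points (0, 8, 16, 24, 32, 40 h) after compound addition. Reagent present from seeding; dosing at 5 h; incubation 37 C.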
Assay [8] can be described thus: A CellTox Green Cytotoxicity Assay to monitor cytotoxicity in HEK293 cells - 16 hour (AID 1224888). Note: nearly all actives have a fitted effect of over 35% in size. A digest of the protocol: as §1
Assay [9] is described as follows: qHTS RealTime-Glo MT Cell Viability Assay in HepG2 cells - 0 hour (AID 1224889). Note: nearly all actives have a fitted effect of over 50% in size. The gist of the method:
as §3

Assay [10] is described as follows: A CellTox Green Cytotoxicity Assay to monitor cytotoxicity in HepG2 cells - 8 hour (AID 1224890). Note: nearly all actives have a fitted effect of over 45% in size. The gist of the method:
as §2

Assay [11] can be described thus: qHTS assay to identify small molecule antagonists of the estrogen receptor alpha (ER-alpha) signaling pathway using the BG1 cell line in the presence of 0.1 nM 17-beta-estradiol - cell viability counter screen (AID 1259241). Note: nearly all actives have a fitted effect of over 40% in size. The gist of the method: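 Cytotoxicity counter-screen: live-cell protease activity measured by fluorescence (30 min reagent step) in the same wells. Cells were VM7Luc4E2 with endogenous ER-alpha and ERE-driven luciferase, treated 22 hr at 37C alongside 0.1 nM 17beta-estradiol final.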

A short description of assay [12]: qHTS assay to identify small molecule HDAC inhibitors - cell viability counter screen (AID 1259365). The gist of the method:
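CellTiter-Glo luminescence (30 min, room temperature) reported viability after a 2 h compound exposure at 37 C. Cells: wild-type HCT-116, 1,500 per well, seeded the night before.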

Assay [13] in a line: qHTS assay to identify small molecule agonists of the sonic hedgehog signaling (Shh) pathway (AID 1259368; calls by dose curve;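 note: NIH/3T3-derived 3T3Gli1-Luc cells carrying a stable Gli1-driven firefly luciferase reporter; series mostly up to about 92 µM; nearly all actives have a fitted effect of over 15% in size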). The gist of the method: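 Stable NIH/3T3 Gli1-Luc reporter clone; 24 hr cpd exposure after a 4 hr settling period; luminescence endpoint.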
The nature of assay [14]: qHTS assay to identify small molecule antagonists of the sonic hedgehog signaling (Shh) pathway (AID 1259369; calls by dose curve; note: nearly all actives have a fitted effect of over 45% in size; note: potency is the fitted concentration of half-maximal effect). The gist of the method: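 Gli1 transcriptional reporter (firefly Luc) in NIH/3T3 background, conditioned-medium activated. 24hr exposure, luminescence endpoint.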
The nature of assay [15]: qHTS assay to identify small molecule antagonists of the androgen receptor (AR) signaling pathway using the MDA cell line in the presence of 0.5 nM R1881 - cell viability counter screen (AID 1259242). Note: nearly all actives have a fitted effect of over 45% in size. Note: potency is the fitted concentration of half-maximal effect. The gist of the method: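 Human breast carcinoma MDA-kb2 cells, cultured without CO2, receive compounds alongside 0.5 nM (final) R1881 agonist. After 16 hr at 37C, viability is taken as live-cell protease signal.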

Assay [16] in a line: qHTS assay to identify small molecule phospholipidosis (PLD) inducers (AID 1259344; active = well fitted curve in the direction sought with a large enough effect; an effect the other way counts as inactive or inconclusive). The gist of the method: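 Cells (HepG2, 900 per well) attach for 4 h, receive LipidTOX Red and compound together, incubate 24 h at 37 C, are fixed 30 min with paraformaldehyde/Hoechst, then imaged at one site per well.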
The nature of assay [17]: qHTS assay to identify small molecule agonists of the sonic hedgehog signaling (Shh) pathway - cell viability counter screen (AID 1259366). Note: nearly all actives have a fitted effect of over 50% in size. Note: potency is the fitted concentration of half-maximal effect. A digest of the protocol: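 Cytotoxicity counter screen: CellTiter-Fluor reagent added after 23 h compound exposure, then 1 h at 37C and fluorescence read. Cells were 3T3 Gli1-Luc, seeded 2,000 per well and dosed 4 h post-plating.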

Assay [18] in a line: qHTS assay to identify small molecule antagonists of the sonic hedgehog signaling (Shh) pathway - cell viability counter screen (AID 1259367). Note: nearly all actives have a fitted effect of over 55% in size. Note: potency is the fitted concentration of half-maximal effect. The gist of the method:
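Cytotoxicity was assessed in parallel with Shh reporter activity by measuring live-cell protease fluorescence (CellTiter-Fluor) in NIH/3T3 cells stably carrying Gli1-Luc, treated with compound under conditioned medium stimulation for 23 hr plus 1 hr reagent incubation.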

The target in assay [19] is Estrogen receptor (Homo sapiens) (UniProt P03372). The assay is described as follows: qHTS assay to identify small molecule antagonists of the estrogen receptor alpha (ER-alpha) signaling pathway using the BG1 cell line in the presence of 0.1 nM 17-beta-estradiol (AID 1259244). Note: nearly all actives have a fitted effect of over 50% in size. Note: potency is the fitted concentration of half-maximal effect. A digest of the protocol:
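Seeding of stripped-serum-adapted VM7Luc4E2 cells, 24 h attachment, compound transfer, then 0.1 nM final 17beta-estradiol; after 22 h incubation, ONE-Glo reagent and luminescence reading.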

Assay [20] is described as follows: qHTS assay to identify small molecule HDAC inhibitors (AID 1259364).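 Note: wild-type HCT-116 cells with endogenous class I/II HDAC activity; top concentration of the series differs between compounds; nearly all actives have a fitted effect of over 45% in size.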 The gist of the method: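 After a 2 hr compound incubation (37C, 5% CO2), HCT-116 cells seeded at 1,500/well the day before received HDAC-Glo reagent; signal read as luminescence after 30 min at room temperature.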

Estrogen receptor (Homo sapiens), sequence (P03372 whole entry, looked up): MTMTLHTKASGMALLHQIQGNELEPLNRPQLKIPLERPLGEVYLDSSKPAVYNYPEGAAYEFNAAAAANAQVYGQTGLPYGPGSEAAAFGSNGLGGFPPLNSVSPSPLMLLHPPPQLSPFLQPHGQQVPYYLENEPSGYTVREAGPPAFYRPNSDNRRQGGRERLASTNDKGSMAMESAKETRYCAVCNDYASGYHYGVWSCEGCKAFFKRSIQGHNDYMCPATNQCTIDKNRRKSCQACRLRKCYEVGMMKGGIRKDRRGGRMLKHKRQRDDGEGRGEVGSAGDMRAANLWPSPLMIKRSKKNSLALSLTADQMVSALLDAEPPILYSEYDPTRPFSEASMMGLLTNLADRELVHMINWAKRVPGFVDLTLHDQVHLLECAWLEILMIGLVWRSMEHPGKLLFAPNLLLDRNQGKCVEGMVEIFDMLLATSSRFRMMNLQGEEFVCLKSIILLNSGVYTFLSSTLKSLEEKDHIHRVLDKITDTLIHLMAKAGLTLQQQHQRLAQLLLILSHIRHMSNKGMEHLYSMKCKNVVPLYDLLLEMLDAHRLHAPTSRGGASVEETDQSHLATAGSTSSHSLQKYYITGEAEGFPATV

Turning to `C=CC(=O)OCCO`, the Potency entry in assay [1], in [2], in assay [3], in assay [4], in assay [5] and in assay [6] was “inactive” in each case. Moreover, the Potency entry in assay [7], in assay [8], in assay [9], in assay [10], in assay [11] and in [13] was “inactive” in each case. Also, the outcome in assay [12] was inactive. Further, the Potency in assay [14] was 24.7 µM (active) and 27.3 µM (active).

Turning to `C[C@]12CCC(=O)C[C@@H]1CC[C@@H]1[C@@H]2CC[C@]2(C)[C@@H](O)CC[C@@H]12`, the Potency is 38.4 µM (active) and inactive in assay [1]; 21.6 µM (active) in [6]; 17 µM (active) and 13.7 µM (active) in [14]. The Potency result in [2], in assay [3], in assay [4], in [5], in [7] and in assay [8] was “inactive” throughout. Further, the Potency entry in assay [10], in [11], in assay [15], in assay [17], in assay [18] and in assay [13] was “inactive” each time. The result in assay [16] and in [12] was inactive.

As to `NCc1cccnc1`, the Potency result in assay [1], in [2], in assay [4], in assay [5], in [6] and in assay [7] was “inactive” each time. Besides, the Potency entry in [8], in [9], in assay [10], in [11], in assay [15] and in assay [19] was “inactive” each time. In addition, the Potency result in assay [20], in [17], in assay [18], in [13] and in [14] was “inactive” in each case. For the same compound, the compound was called inactive in assay [16] and in [12].

In the case of `Oc1cc(Cl)c(Cl)cc1Cl`, the Potency result in [1], in assay [2], in assay [3], in assay [4], in assay [5] and in [6] was “inactive” throughout. Moreover, the Potency result in [8], in [9], in assay [10], in assay [11], in assay [17] and in assay [18] was “inactive” in each case. Besides, the Potency entry in assay [13] and in assay [14] was “inactive” each time. Moreover, the compound was classed as inactive in assay [16] and in [12].

Regarding `C#CCOS(=O)OC1CCCCC1Oc1ccc(C(C)(C)C)cc1` (configuration not stated), the Potency result in [1], in assay [2], in [3], in assay [4], in assay [8] and in assay [9] was “inactive” in each case. The Potency result in assay [10], in assay [11], in assay [20] and in [13] was “inactive” throughout. For the same compound, the Potency in assay [6] was 15.5 µM (active) and 19.5 µM (active); in assay [7] it was 17.4 µM (active); in assay [15] it was 6.11 µM (active); in [19], 8.64 µM (active) and 15.4 µM (active); in assay [17] it was 24.4 µM (active) and 54.5 µM (active); in [18], 21.7 µM (active) and 27.3 µM (active). The Potency in [14] is 687 nM (active) and 2.17 µM (active). In [12], the compound was classed as inactive.

Consider `CC(C)C(=O)OCC(C)(C)C(OC(=O)C(C)C)C(C)C` (configuration not stated), for which the Potency entry in assay [1], in [2], in assay [3], in [4], in assay [5] and in assay [6] was “inactive” each time. In addition, the Potency entry in assay [7], in assay [8], in assay [9], in assay [10], in assay [11] and in [19] was “inactive” throughout. Besides, the Potency result in [17], in [18], in assay [13] and in assay [14] was “inactive” in each case. In addition, in [12], the compound was classed as inactive.

`O=C1C=CC(=O)C=C1`: the Potency result in assay [1], in assay [2], in assay [3], in [4], in assay [5] and in assay [6] was “inactive” throughout. Moreover, the Potency result in [7], in assay [8], in assay [9], in assay [10], in assay [11] and in assay [17] was “inactive” in each case. In addition, the Potency entry in assay [18], in [13] and in assay [14] was “inactive” throughout. For the same compound, the compound was classed as inactive in assay [12].
